# From PubChem BioAssay AID1159580 (chemical genetic matrix, 2015)
# Among all 5,500 compounds or so, about 2,000 (36%) were called active. Roughly 18% stayed inconclusive and do not appear here. This is one part of the list. Values without a mark were called inactive. Cut-off read from the data, not from the text of the source: active = normalized growth mostly below about 0.91 (no sharp cut-off); inconclusive = no clear call, values can overlap the other calls; inactive = mostly above about 0.92.
# Assay: chemical genetic growth profiling, strain panel (AID 1159580);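 note: tested at 20 µM; growth read once vehicle control cultures reached saturation at 30 °C; 1 = growth at the plate median or of vehicle wells; lower values mean less growth of the strain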
# Details: S. cerevisiae deletion strains, growth OD
# [1] = locus YAL013W, strain DEP1, hits give low values
# [2] = locus YAL040C, strain CLN3, hits give low values
# [3] = locus YCL061C, strain MRC1 (second series), hits give low values
# [4] = locus YDR150W, strain NUM1, hits give low values
# [5] = locus YER002W, strain NOP16, hits give low values
# [6] = locus YNL153C, strain GIM3, hits give low values
# [7] = locus YNL175C, strain NOP13, hits give low values
# [8] = locus YNL197C, strain WHI3, hits give low values
# [9] = locus YNL224C, strain SQS1, hits give low values
# [10] = locus YOR083W, strain WHI5 (second series), hits give low values
# [11] = locus YMR307W, strain GAS1, hits give low values
structure (smiles),measurement,setting,value
Oc1cc(O)c2c(c1)OC(c1ccc(O)c(O)c1)C(O)C2 (centres undefined),normalized growth,[1],1
same,normalized growth,[2],1.01
same,normalized growth,[3],1
same,normalized growth,[4],1.01
same,normalized growth,[5],1.03
same,normalized growth,"locus YGR078C, strain PAC10, hits give low values",1.01
same,normalized growth,"locus YMR263W, strain SAP30, hits give low values",1
same,normalized growth,[6],1.03
same,normalized growth,[7],1.02
same,normalized growth,[8],1.01
same,normalized growth,[9],1.01
same,normalized growth,[10],1.02
O=C1c2c(O)cc(O)cc2OC(c2ccc(O)c(O)c2)C1O (centres undefined),normalized growth,[1],1.03
same,normalized growth,[2],1.04
same,normalized growth,[3],0.999
same,normalized growth,[4],0.987
same,normalized growth,"locus YDR363W, strain ESC2, hits give low values",1
same,normalized growth,[5],0.998
same,normalized growth,[11],1.01
same,normalized growth,[7],0.99
same,normalized growth,[8],0.977
same,normalized growth,[9],0.993
same,normalized growth,[10],0.991
O=C1c2ccc(O)cc2O[C@H](c2cc(O)c(O)c(O)c2)[C@H]1O,normalized growth,"locus YBR021W, strain FUR4, hits give low values",1
same,normalized growth,"locus YBR229C, strain ROT2, hits give low values",0.992
same,normalized growth,"locus YCL029C, strain bik1, hits give low values",1.02
same,normalized growth,"locus YDL035C, strain GPR1, hits give low values",1
same,normalized growth,"locus YDL074C, strain BRE1, hits give low values",0.939
same,normalized growth,"locus YDL101C, strain DUN1, hits give low values",0.93
same,normalized growth,"locus YDL185W, strain tfp1, hits give low values",0.999
same,normalized growth,"locus YDL192W, strain arf1, hits give low values",1.01
same,normalized growth,"locus YDR101C, strain arx1, hits give low values",1
same,normalized growth,"locus YDR162C, strain NBP2, hits give low values",1.03
same,normalized growth,"locus YDR318W, strain mcm21, hits give low values",1
same,normalized growth,"locus YDR388W, hits give low values",1.01
same,normalized growth,"locus YDR502C, strain sam2, hits give low values",1.02
same,normalized growth,"locus YEL061C, strain CIN8, hits give low values",0.999
same,normalized growth,"locus YER110C, hits give low values",1.02
same,normalized growth,"locus YER155C, strain BEM2, hits give low values",1.04
same,normalized growth,"locus YER167W, strain BCK2, hits give low values",1.04
same,normalized growth,"locus YGL078C, strain dbp3, hits give low values",1.01
same,normalized growth,"locus YGL086W, strain mad1, hits give low values",1.01
same,normalized growth,"locus YGL248W, strain PDE1, hits give low values",1
same,normalized growth,"locus YGR135W, strain pre9, hits give low values",1.01
same,normalized growth,"locus YGR252W, strain gcn5, hits give low values",0.972
same,normalized growth,"locus YHR030C, strain SLT2, hits give low values",1.01
same,normalized growth,"locus YHR079C, strain IRE1 (second series), hits give low values",1.02
same,normalized growth,"locus YHR094C, strain hxt1, hits give low values",1.02
same,normalized growth,"locus YHR129C, strain ARP1, hits give low values",0.997
same,normalized growth,"locus YHR200W, strain rpn10, hits give low values",0.982
same,normalized growth,"locus YIL066C, strain RNR3, hits give low values",0.99
same,normalized growth,"locus YIL073C, strain SPO22, hits give low values",1.07
same,normalized growth,"locus YIL125W, strain kgd1, hits give low values",1
same,normalized growth,"locus YIR030C, strain dcg1, hits give low values",1.03
same,normalized growth,"locus YJL095W, strain BCK1, hits give low values",0.884
same,normalized growth,"locus YJL134W, strain LCB3, hits give low values",1.01
same,normalized growth,"locus YJL168C, strain set2, hits give low values",1
same,normalized growth,"locus YJL187C, strain SWE1 (second series), hits give low values",0.853 (active)
same,normalized growth,"locus YJR043C, strain POL32, hits give low values",0.998
same,normalized growth,"locus YJR075W, strain HOC1, hits give low values",1.04
same,normalized growth,"locus YKL009W, strain mrt4, hits give low values",1.06
same,normalized growth,"locus YKL068W, hits give low values",1.02
same,normalized growth,"locus YKL085W, strain MDH1 (second series), hits give low values",1.01
same,normalized growth,"locus YKL085W, strain MDH1, hits give low values",1.01
same,normalized growth,"locus YKL190W, strain CNB1, hits give low values",1.01
same,normalized growth,"locus YKR001C, strain vps1, hits give low values",1
same,normalized growth,"locus YLR039C, strain RIC1, hits give low values",1.04
same,normalized growth,"locus YLR058C, strain SHM2, hits give low values",0.92
same,normalized growth,"locus YLR102C, strain apc9, hits give low values",1.01
same,normalized growth,"locus YLR262C, strain YPT6, hits give low values",1.06
same,normalized growth,"locus YLR268W, strain sec22, hits give low values",1.01
same,normalized growth,"locus YLR330W, strain CHS5, hits give low values",1.03
same,normalized growth,"locus YLR342W, strain FKS1 (second series), hits give low values",0.95
same,normalized growth,"locus YLR371W, strain rom2, hits give low values",0.992
same,normalized growth,"locus YLR418C, strain cdc73, hits give low values",1.01
same,normalized growth,"locus YML016C, strain PPZ1, hits give low values",0.987
same,normalized growth,"locus YML032C, strain rad52, hits give low values",1.06
same,normalized growth,"locus YML124C, strain tub3, hits give low values",1.02
same,normalized growth,"locus YMR078C, strain ctf18, hits give low values",1.03
same,normalized growth,"locus YMR223W, strain ubp8, hits give low values",1.03
same,normalized growth,[11],1.02
same,normalized growth,"locus YNL067W, strain RPL9B, hits give low values",1.01
same,normalized growth,[6],0.947
same,normalized growth,"locus YNL233W, strain BNI4, hits give low values",1.02
same,normalized growth,"locus YNL250W, strain rad50, hits give low values",1.01
same,normalized growth,"locus YNL271C, strain bni1, hits give low values",1.01
same,normalized growth,"locus YNL298W, strain CLA4, hits give low values",0.996
same,normalized growth,"locus YNL307C, strain MCK1, hits give low values",1
same,normalized growth,"locus YNL322C, strain KRE1, hits give low values",1.01
same,normalized growth,"locus YNR052C, strain pop2, hits give low values",0.967
same,normalized growth,"locus YOL012C, strain htz1",0.815
same,normalized growth,"locus YOL147C, strain pex11, hits give low values",1.01
same,normalized growth,"locus YOR061W, strain CKA2, hits give low values",1
same,normalized growth,"locus YOR069W, strain VPS5, hits give low values",1.01
same,normalized growth,"locus YOR136W, strain idh2, hits give low values",1.05
same,normalized growth,"locus YOR144C, strain elg1, hits give low values",1.02
same,normalized growth,"locus YOR184W, strain ser1, hits give low values",1.02
same,normalized growth,"locus YOR316C, strain cot1, hits give low values",1.01
same,normalized growth,"locus YPL055C, strain LGE1, hits give low values",1.02
same,normalized growth,"locus YPR119W, strain clb2, hits give low values",1
same,normalized growth,"locus YPR141C, strain kar3, hits give low values",1.01
same,normalized growth,"locus YPR163C, strain tif3, hits give low values",1.01
same,normalized growth,"locus YPR167C, strain met16, hits give low values",1.03
same,normalized growth,"strain wtn01, hits give low values",1.01
